About 330 (14%) of roughly 2,300 compounds showed activity.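 How the source made its calls: active = median modified Z-score above 1.96; inactive = 1.96 or below.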 Not all results are given here.
system: HepG2 Srxn1-GFP reporter cells (+30 nM CDDO-Me); assay: Srxn1-GFP intensity median modified Z-score relative to plate median; higher = stronger NRF2 / oxidative stress reporter activation, active = hit call of the paper; conditions: 10 µM; exposure time: 24h
Procedure, shortened: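 Each value is the replicate median of a per-plate modified Z-score for GFP intensity in HepG2 Srxn1-GFP BAC reporter cells. The cells (20,000 per well, 96-well plates, three replicate plates) received compound at 10 μM together with an NRF2 activator at 30 nM for 24 h, in ≤0.1% DMSO. Cytoplasmic GFP was quantified per cell from confocal images of formaldehyde-fixed, Hoechst-stained cells, leaving out images with fewer than 100 cells, and scaling used 1.4826 × median absolute deviation.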

Structure (SMILES)	Srxn1-GFP intensity median modified Z-score
CC1(C)C2CCC1(CS(=O)(=O)O)C(=O)C2=Cc1ccc(C=C2C(=O)C3(CS(=O)(=O)O)CCC2C3(C)C)cc1 [euspeclibcmpd1829]	1.49 (inactive)
C#CCCCCCCCCCCCC(O)CC(O)CO (stereo not drawn) [euspeclibcmpd1458]	4.24 (active)
CC(=O)OCC(COC(C)=O)OC(C)=O [euspeclibcmpd301]	0.397 (inactive)
OC[C@H]1O[C@@H](O[C@H]2[C@H](O)[C@@H](O)[C@@H](O)O[C@@H]2CO)[C@H](O)[C@@H](O)[C@@H]1O [euspeclibcmpd2099]	-0.374 (inactive)
CC(O)Cn1cnc2c1c(=O)n(C)c(=O)n2C (stereo not drawn) [euspeclibcmpd1230]	0.0469 (inactive)
NC(COP(=O)(O)O)C(=O)O (stereo not drawn) [euspeclibcmpd1153]	-0.195 (inactive)
CCN(CCCc1ccccc1)CCCc1ccccc1 [euspeclibcmpd16]	0.166 (inactive)
COCCOC(=O)C1=C(C)N=C(C)C(C(=O)OC(C)C)C1c1cccc([N+](=O)[O-])c1 (stereo not drawn) [euspeclibcmpd585]	0.492 (inactive)
NCCCCC(NC(CCc1ccccc1)C(=O)O)C(=O)N1CCCC1C(=O)O (stereo not drawn) [euspeclibcmpd423]	0.0552 (inactive)
O=c1[nH]c(O)cn1/N=C/c1ccc([N+](=O)[O-])o1 [euspeclibcmpd209]	0.292 (inactive)
N=c1ncn([C@@H]2O[C@H](CO)[C@@H](O)[C@H]2O)c(=O)[nH]1 [euspeclibcmpd436]	15.1 (active)
COc1cccc(-c2cc(=O)c3ccc(OC)cc3o2)c1 [euspeclibcmpd2098]	1.56 (inactive)
CCN1CCN(C(=O)NC(C(=O)NC2C(=O)N3C2SC(C)(C)[C@@H]3C(=O)O)c2ccccc2)C(=O)C1=O (stereo partly drawn) [euspeclibcmpd2069]	0 (inactive)
N=c1[nH]cnc2c1ncn2C1C[C@H](O)[C@@H](CO)O1 (stereo partly drawn) [euspeclibcmpd2091]	-0.0836 (inactive)
C=CC/C1=C\C(C)C[C@H](C)C[C@H](OC)[C@H]2O[C@@](O)(C(=O)C(=O)N3CCCCC3C(=O)O[C@H](/C(C)=C/C3CC[C@@H](O)[C@H](OC)C3)[C@H](C)[C@@H](O)CC1=O)[C@H](C)C[C@@H]2OC (stereo partly drawn) [euspeclibcmpd642]	0.0384 (inactive)
NS(=O)(=O)c1cc2c(cc1Cl)N=C(CSCc1ccccc1)NS2(=O)=O [euspeclibcmpd35]	-0.327 (inactive)
O=C(C(=O)c1ccccc1)c1ccccc1	1.75 (inactive)
CN1CCN(C2N=c3cc(Cl)ccc3=Nc3ccccc32)CC1 (stereo not drawn) [euspeclibcmpd804]	0.387 (inactive)
C=CCCCCCCCCCCCC(O)CC(O)CO (stereo not drawn) [euspeclibcmpd1371]	1.62 (inactive)
COc1ccc2cc1Oc1ccc(cc1)C[C@H]1c3c(cc4c(c3Oc3cc5c(cc3OC)CCN(C)[C@@H]5C2)OCO4)CCN1C [euspeclibcmpd1270]	4.85 (active)
CCN(CC)CCc1nc(-c2ccccc2)no1 [euspeclibcmpd2430]	10.5 (active)
Cc1cc(=O)oc2cc(O)ccc12 [euspeclibcmpd929]	0.128 (inactive)

Structure (SMILES)	Srxn1-GFP intensity median modified Z-score
CC1(C)CC[C@]2(C)CC[C@]3(C)C(=CCC4[C@@]5(C)CC[C@H](O)C(C)(C)C5CC[C@]43C)C2C1 (stereo partly drawn) [euspeclibcmpd1345]	1.93 (inactive)
Cc1ccc(-n2c(C)cc(C(=O)COC(=O)C3CC4C=CC3C4)c2C)cc1C (stereo not drawn)	0.589 (inactive)
N#Cc1ccc2[nH]cc(CCCCN3CCN(c4ccc5oc(C(N)=O)cc5c4)CC3)c2c1 [euspeclibcmpd2178]	0.321 (inactive)
CC(NC(CCc1ccccc1)C(=O)O)C(=O)N1Cc2ccccc2CC1C(=O)O (stereo not drawn) [euspeclibcmpd841]	-0.626 (inactive)
COc1c(C/C=C(\C)CCC(=O)O)c(O)c2c(O)occ2c1C [euspeclibcmpd334]	11.8 (active)
NC(=O)c1cc[n+](C=C2CSC3C(NC(=O)C(c4ccccc4)S(=O)(=O)O)C(=O)N3C2C(=O)O)cc1 (stereo not drawn) [euspeclibcmpd2133]	-0.143 (inactive)
COC(=O)N=c1[nH]c2ccc(C(=O)c3ccccc3)cc2[nH]1 [euspeclibcmpd378]	19.3 (active)
O=C(Nc1nc(-c2ccc(F)c(F)c2)cs1)c1cc(F)c(F)cc1[N+](=O)[O-]	0.285 (inactive)
CC(COc1ccccc1)N(CCCl)Cc1ccccc1 (stereo not drawn) [euspeclibcmpd203]	3.84 (active)
CC1(C)OC2CC3C4CC(F)=C5CC(=O)CCC5(C)C4C(O)CC3(C)C2(C(=O)CO)O1 (stereo not drawn) [euspeclibcmpd1953]	-0.815 (inactive)
NN=c1[nH]ncc2ccccc12 [euspeclibcmpd806]	-0.328 (inactive)
CCCCc1oc2ccccc2c1C(=O)c1cc(I)c(OCCN(CC)CC)c(I)c1 [euspeclibcmpd976]	-0.752 (inactive)
C=CCCCCCCCCCCCC(O)CC(O)CO (stereo not drawn) [euspeclibcmpd2211]	2.24 (active)
COc1cc2c(cc1OC)C1C(=O)c3c(O)cc4c(c3OC1CO2)C=CC(C)(C)O4 (stereo not drawn) [euspeclibcmpd1478]	1.56 (inactive)
OCCN=CCNc1ccc(NCCNCCO)c2c(O)c3c(O)ccc(O)c3c(O)c12 [euspeclibcmpd568]	-1.55 (inactive)
O=C(O)C=C(CC(=O)O)C(=O)O [euspeclibcmpd1609]	-0.206 (inactive)
O=C1[O][Bi]([OH])[O]c2ccccc21 [euspeclibcmpd2458]	0.155 (inactive)
CON=C(C(=O)NC1C(=O)N2C(C(=O)O)=C(COC(N)=O)CSC12)c1ccco1 (stereo not drawn) [euspeclibcmpd2072]	-0.532 (inactive)
CC1(C)NC(=O)N(c2ccc([N+](=O)[O-])c(C(F)(F)F)c2)C1=O [euspeclibcmpd654]	0.519 (inactive)
COc1ccc2c(c1OC)OC[C@@H](c1ccc(OC)c(OC)c1OC)C2 [euspeclibcmpd1365]	0.0257 (inactive)
Cc1c[nH]c(=NC(=O)C2C(=O)c3ccccc3S(=O)(=O)N2C)s1 (stereo not drawn) [euspeclibcmpd2190]	-0.367 (inactive)

From the supplement of paper PMC10498489
